In assay [1] the test system is DIO1 (gene 1733). Nature of the assay: CCTE_GLTED_hDIO1: CCTE's human Deiodinase 1 (DIO1) Inhibition Assay, Great Lakes Toxicology and Ecology Division (GLTED) Lab (AID 2283987; active means hit-call score of the fitted dose curve at least 0.9, where 1 is the maximum;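 further: isolated human DIO1 enzyme in a cell-free setup rather than cells; enzyme activity read as free iodide liberated from substrate via Sandell-Kolthoff colorimetry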). The essentials: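 Steps: human DIO1 enzyme plus test chemical, 3 h incubation; free iodide then quantified in a second Sandell-Kolthoff step by absorbance. DMSO served as negative control and baseline.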

Assay [2] concerns the target Nucleoli Translocation, AR (gene 367) (UniProt P10275). Nature of the assay: UPITT_HCI_U2OS_AR_TIF2_Nucleoli_Antagonist: University of Pittsburgh U2OS Androgen Receptor-Transcriptional Intermediary Factor 2 (AR-TIF2) Antagonism High Content Imaging Assay for Nucleoli Translocation (AID 2283997; active means hit-call score of the fitted dose curve at least 0.9, where 1 is the maximum). The essentials: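 Antagonism is read as loss of nucleolar AR-RFP signal relative to DHT, imaged in U2OS cells also carrying GFP-TIF2. Compounds screened at 20 uM final, 0.2% DMSO; primary actives retested in triplicate.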

Assay [3] addresses THRA (gene 7067) (UniProt P10827). As to the kind of experiment: TOX21_TRA_COA_Antagonist_Followup_ratio: Tox21 Thyroid Hormone Receptor alpha Antagonism through Coactivator Recruitment Follow-Up Assay, Ratio (AID 2283953; active means hit-call score of the fitted dose curve at least 0.9, where 1 is the maximum). The essentials: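 GST-TRα LBD 2.5 nM, BSA 0.10%, + cpd; then FITC-SRC-2 peptide 200 nM + Tb-anti-GST Ab 2 nM. TR-FRET ratio 520/495 nm. Norm: DMSO = 0%, T3 = 100%.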

In assay [4] the target is THRB (gene 7068) (UniProt P10828). Nature of the assay: TOX21_TRB_BLA_Antagonist_Followup_ratio: Tox21 Thyroid Hormone Receptor beta Antagonism Beta-lactamase (BLA) Follow-Up Assay, Ratio (AID 2283958; active means hit-call score of the fitted dose curve at least 0.9, where 1 is the maximum). The essentials: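 Cells were plated and allowed to attach for 5 h, then dosed with compounds in DMSO at 11 concentrations for 18 h at 37C. Beta-lactamase reporter activity was measured via CCF4-AM FRET as the 460:530 nm ratio.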
Chain of THRB (gene 7068) (P10828 whole entry, looked up, the tested form may be a part): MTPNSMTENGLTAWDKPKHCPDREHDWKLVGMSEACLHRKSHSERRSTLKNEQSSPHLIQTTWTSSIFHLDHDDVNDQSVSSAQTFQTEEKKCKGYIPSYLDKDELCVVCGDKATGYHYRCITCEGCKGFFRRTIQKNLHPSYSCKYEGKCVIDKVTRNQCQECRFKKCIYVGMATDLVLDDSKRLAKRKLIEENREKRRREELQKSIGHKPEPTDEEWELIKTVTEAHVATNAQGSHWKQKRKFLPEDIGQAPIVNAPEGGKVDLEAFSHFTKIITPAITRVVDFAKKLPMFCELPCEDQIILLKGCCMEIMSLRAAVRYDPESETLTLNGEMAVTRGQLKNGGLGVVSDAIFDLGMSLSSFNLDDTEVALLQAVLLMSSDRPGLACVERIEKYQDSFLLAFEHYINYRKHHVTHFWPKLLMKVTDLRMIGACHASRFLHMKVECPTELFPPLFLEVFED

The nature of assay [5]: TOX21_TRB_BLA_Antagonist_Followup_viability: Viability Assessment in the Tox21 Thyroid Hormone Receptor beta Antagonism Beta-lactamase (BLA) Follow-Up Assay (AID 2283961; active means hit-call score of the fitted dose curve at least 0.9, where 1 is the maximum). The essentials: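 Viability read as CellTiter-Glo ATP luminescence (loss of signal = cytotoxicity) in the same plates as the TRβ-bla readout. TRβ-LBD/GAL4 UAS-bla HEK293T cells were exposed to compounds, 11 concentrations in triplicate, for 18 h at 37C/5% CO2.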

Assay [6] addresses THRB (gene 7068) (UniProt P10828). As to the kind of experiment: TOX21_TRB_COA_Antagonist_Followup_ratio: Tox21 Thyroid Hormone Receptor beta Antagonism through Coactivator Recruitment Follow-Up Assay, Ratio (AID 2283967; active means hit-call score of the fitted dose curve at least 0.9, where 1 is the maximum). The essentials: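 Coactivator recruitment to the GST-tagged TRb ligand-binding domain (5.0 nM) was read as the 520/495 nm TR-FRET ratio, using 200 nM fluorescein SRC-2 peptide and 2 nM terbium anti-GST. Scaled between DMSO and T3 wells; loss of signal fitted.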

Assay [7] deals with Retinoic acid receptor RXR-alpha (Homo sapiens) (UniProt P19793). Nature of the assay: TOX21_TR_RXR_BLA_Antagonist_Followup_ratio: Tox21 Thyroid Hormone Receptor beta Retinoid X Receptor alpha (RXRa) Antagonism Beta-lactamase (BLA) Follow-Up Assay, Ratio (AID 2283972; active means hit-call score of the fitted dose curve at least 0.9, where 1 is the maximum). The essentials: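 Beta-lactamase reporter readout as cleaved/uncleaved substrate ratio (460:530 nm) after 2 h substrate loading at room temperature. GAL4-RXRa bla HEK293T cells were exposed 16 h at 37C to 11-point compound series; loss of signal scored against DMSO baseline.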
Chain of Retinoic acid receptor RXR-alpha (Homo sapiens) (P19793 whole entry, looked up, the tested form may be a part): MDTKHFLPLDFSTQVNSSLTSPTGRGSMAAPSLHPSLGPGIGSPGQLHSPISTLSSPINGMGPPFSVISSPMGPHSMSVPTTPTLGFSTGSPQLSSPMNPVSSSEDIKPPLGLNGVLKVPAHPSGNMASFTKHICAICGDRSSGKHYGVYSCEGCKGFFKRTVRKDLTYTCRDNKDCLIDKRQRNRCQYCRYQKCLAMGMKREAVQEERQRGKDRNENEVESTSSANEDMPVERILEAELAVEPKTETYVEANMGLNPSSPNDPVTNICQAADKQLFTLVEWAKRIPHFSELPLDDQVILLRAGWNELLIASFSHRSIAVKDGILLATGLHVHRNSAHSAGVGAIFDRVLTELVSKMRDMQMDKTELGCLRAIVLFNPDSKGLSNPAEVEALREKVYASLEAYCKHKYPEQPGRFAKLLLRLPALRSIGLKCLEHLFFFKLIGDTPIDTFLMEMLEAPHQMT

Assay [8] can be described thus: TOX21_TR_RXR_BLA_Antagonist_Followup_viability: Viability Assessment in the Tox21 Thyroid Hormone Receptor beta Retinoid X Receptor alpha (RXRa) Antagonism Beta-lactamase (BLA) Follow-Up Assay (AID 2283979; active means hit-call score of the fitted dose curve at least 0.9, where 1 is the maximum). The essentials:
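Follow-up compounds (11 concentrations, triplicate) were incubated 16 h at 37C/5% CO2 with HEK293T RXRa-bla cells seeded at 2,500/well in charcoal-stripped-serum medium. ATP content by CellTiter-Glo luminescence gave viability; curves fitted in both directions against DMSO.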

Assay [9] in a line: CCTE_Harrill_HTTr_Viability_DMEM_6hr: (Pilot) CCTE's 6-hour Cell Viability Assessment for the High-Throughput Transcriptomics (HTTr) Platform, in MCF-7 cells cultured in DMEM + 10% fetal bovine serum, Harrill Lab (AID 2283973). The essentials: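 Propidium iodide uptake imaged by high-content analysis after six hours of chemical treatment in an eight-concentration series. Cells: MCF-7 grown in DMEM with 10% fetal bovine serum; DMSO as baseline.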

Assay [10] is described as follows: CCTE_Harrill_HTTr_Viability_DMEM_12hr: (Pilot) CCTE's 12-hour Cell Viability Assessment for the High-Throughput Transcriptomics (HTTr) Platform, in MCF-7 cells cultured in DMEM + 10% fetal bovine serum, Harrill Lab (AID 2283974). The essentials:
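Propidium iodide dye exclusion imaged by high-content microscopy after 12 h chemical exposure (eight concentrations) of MCF-7 cells grown in DMEM plus 10% FBS; values fitted in both directions relative to DMSO.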

The nature of assay [11]: CCTE_Harrill_HTTr_Viability_DMEM_24hr: (Pilot) CCTE's 24-hour Cell Viability Assessment for the High-Throughput Transcriptomics (HTTr) Platform, in MCF-7 cells cultured in DMEM + 10% fetal bovine serum, Harrill Lab (AID 2283975). The essentials:
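Pilot study: propidium iodide dye exclusion, imaged by high content microscopy, after 24 h compound exposure (eight concentrations) in MCF-7 cultured in DMEM + 10% fetal bovine serum; DMSO served as negative control and baseline.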

Assay [12] is described as follows: CCTE_Harrill_HTTr_Viability_PRF_DMEM_6hr: (Pilot) CCTE's 6-hour Cell Viability Assessment for the High-Throughput Transcriptomics (HTTr) Platform, in MCF-7 cells cultured phenol red-free DMEM + 10% charcoal-stripped fetal bovine serum, Harrill Lab (AID 2283976). The essentials: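 Membrane integrity by high-content imaging of propidium iodide uptake, six hours after dosing with eight concentrations. Cells: MCF-7 grown in phenol red-free DMEM plus 10% charcoal-stripped serum; DMSO serves as baseline for bidirectional fits.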

Assay [13] in a line: CCTE_Harrill_HTTr_Viability_PRF_DMEM_12hr: (Pilot) CCTE's 12-hour Cell Viability Assessment for the High-Throughput Transcriptomics (HTTr) Platform, in MCF-7 cells cultured in phenol red-free DMEM + 10% charcoal-stripped fetal bovine serum, Harrill Lab (AID 2283977). The essentials:
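Membrane integrity was scored via propidium iodide dye exclusion imaging, fitted in both directions relative to DMSO. Compounds ran as eight-point dilutions for 12 hours on MCF-7 grown in phenol red-free DMEM plus 10% charcoal-stripped serum.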

Assay [14] can be described thus: CCTE_Harrill_HTTr_Viability_PRF_DMEM_24hr: (Pilot) CCTE's 24-hour Cell Viability Assessment for the High-Throughput Transcriptomics (HTTr) Platform, in MCF-7 cells cultured in phenol red-free DMEM + 10% charcoal-stripped fetal bovine serum, Harrill Lab (AID 2283980). The essentials: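 Propidium iodide exclusion imaged at 24 h after dosing scores viability; cells were MCF-7 grown in phenol red-free DMEM plus 10% charcoal-stripped serum, tested in eight concentrations, fitted in both directions against DMSO.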

Assay [15] is described as follows: CCTE_Harrill_HTTr_Apoptosis_DMEM_6hr: (Pilot) CCTE's 6-hour Apoptosis Assessment for the High-Throughput Transcriptomics (HTTr) Platform, in MCF-7 cells cultured in DMEM + 10% fetal bovine serum, Harrill Lab (AID 2283981). The essentials:
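MCF-7 cells grown in DMEM + 10% FBS were exposed for 6 hours to an eight-point dilution series. CellEvent Caspase 3/7 Green signal was imaged; activity fitted bidirectionally against DMSO.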

A short description of assay [16]: CCTE_Harrill_HTTr_Apoptosis_DMEM_12hr: (Pilot) CCTE's 12-hour Apoptosis Assessment for the High-Throughput Transcriptomics (HTTr) Platform, in MCF-7 cells cultured in DMEM + 10% fetal bovine serum, Harrill Lab (AID 2283982). The essentials:
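Caspase-3/7 activity was measured by high-content imaging (CellEvent Caspase 3/7 Green) after a 12-hour exposure of MCF-7 cells grown in DMEM with 10% FBS. Eight-point concentration series, fitted bidirectionally against vehicle.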

Assay [17] in a line: CCTE_Harrill_HTTr_Apoptosis_DMEM_24hr: (Pilot) CCTE's 24-hour Apoptosis Assessment for the High-Throughput Transcriptomics (HTTr) Platform, in MCF-7 cells cultured in DMEM + 10% fetal bovine serum, Harrill Lab (AID 2283983). The essentials:
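Caspase-3/7 activity read by high-content imaging (CellEvent Green reagent) 24 h after dosing. MCF-7 cells grown in DMEM with 10% FBS received an eight-point concentration series; fits were bidirectional versus DMSO.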

A short description of assay [18]: CCTE_Harrill_HTTr_Apoptosis_PRF_DMEM_6hr: (Pilot) CCTE's 6-hour Apoptosis Assessment for the High-Throughput Transcriptomics (HTTr) Platform, in MCF-7 cells cultured phenol red-free DMEM + 10% charcoal-stripped fetal bovine serum, Harrill Lab (AID 2283984). The essentials: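 Caspase-3/7 activity (CellEvent Green) read by high-content imaging 6 h after dosing, eight concentrations. Cells: MCF-7, phenol red-free DMEM with 10% charcoal-stripped serum. Curves fit both directions against DMSO.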

A short description of assay [19]: CCTE_Harrill_HTTr_Apoptosis_PRF_DMEM_12hr: (Pilot) CCTE's 12-hour Apoptosis Assessment for the High-Throughput Transcriptomics (HTTr) Platform, in MCF-7 cells cultured in phenol red-free DMEM + 10% charcoal-stripped fetal bovine serum, Harrill Lab (AID 2283985). The essentials:
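Caspase-3/7 activity by CellEvent Green high content imaging after 12 h compound exposure (eight concentrations) in MCF-7 grown in phenol red-free DMEM plus 10% charcoal-stripped serum; DMSO as baseline.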

Assay [20] can be described thus: CCTE_Harrill_HTTr_Apoptosis_PRF_DMEM_24hr: (Pilot) CCTE's 24-hour Apoptosis Assessment for the High-Throughput Transcriptomics (HTTr) Platform, in MCF-7 cells cultured in phenol red-free DMEM + 10% charcoal-stripped fetal bovine serum, Harrill Lab (AID 2283986). The essentials: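 Eight concentrations tested for 24 h on MCF-7 grown in charcoal-stripped serum, phenol red-free DMEM. High content imaging of CellEvent Caspase 3/7 Green signal gives apoptosis read-out, fitted both ways relative to DMSO.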

Inconclusive results are not listed. Calls of active or inactive are those of the source. How the source made its calls, unless noted: active means hit-call score of the fitted dose curve at least 0.9, where 1 is the maximum; inactive means score below 0.9.

Chain of Nucleoli Translocation, AR (gene 367) (P10275 whole entry, looked up): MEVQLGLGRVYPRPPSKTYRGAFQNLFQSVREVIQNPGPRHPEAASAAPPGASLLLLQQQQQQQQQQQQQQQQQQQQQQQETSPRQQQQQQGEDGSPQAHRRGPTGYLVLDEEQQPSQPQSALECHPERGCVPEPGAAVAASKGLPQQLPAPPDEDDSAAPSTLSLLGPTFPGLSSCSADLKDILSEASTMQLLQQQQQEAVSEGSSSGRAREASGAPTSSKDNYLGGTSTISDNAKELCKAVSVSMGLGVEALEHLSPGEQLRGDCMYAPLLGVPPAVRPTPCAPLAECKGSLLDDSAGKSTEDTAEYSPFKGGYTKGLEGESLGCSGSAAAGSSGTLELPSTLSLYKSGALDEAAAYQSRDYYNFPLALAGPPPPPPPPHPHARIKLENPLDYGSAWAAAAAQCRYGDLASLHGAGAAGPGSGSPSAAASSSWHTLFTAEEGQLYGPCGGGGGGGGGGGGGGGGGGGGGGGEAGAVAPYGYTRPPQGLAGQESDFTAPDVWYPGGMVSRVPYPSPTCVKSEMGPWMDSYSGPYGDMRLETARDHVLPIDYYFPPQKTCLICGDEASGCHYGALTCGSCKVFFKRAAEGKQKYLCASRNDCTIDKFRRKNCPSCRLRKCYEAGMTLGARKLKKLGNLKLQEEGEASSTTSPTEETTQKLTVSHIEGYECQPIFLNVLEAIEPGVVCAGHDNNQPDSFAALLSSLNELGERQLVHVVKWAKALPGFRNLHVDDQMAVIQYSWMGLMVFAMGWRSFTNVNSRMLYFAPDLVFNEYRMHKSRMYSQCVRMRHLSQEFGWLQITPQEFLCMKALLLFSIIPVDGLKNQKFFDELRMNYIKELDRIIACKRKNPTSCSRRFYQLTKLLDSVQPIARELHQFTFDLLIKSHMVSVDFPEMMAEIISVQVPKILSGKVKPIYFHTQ
Chain of THRA (gene 7067) (P10827 whole entry, looked up, the tested form may be a part): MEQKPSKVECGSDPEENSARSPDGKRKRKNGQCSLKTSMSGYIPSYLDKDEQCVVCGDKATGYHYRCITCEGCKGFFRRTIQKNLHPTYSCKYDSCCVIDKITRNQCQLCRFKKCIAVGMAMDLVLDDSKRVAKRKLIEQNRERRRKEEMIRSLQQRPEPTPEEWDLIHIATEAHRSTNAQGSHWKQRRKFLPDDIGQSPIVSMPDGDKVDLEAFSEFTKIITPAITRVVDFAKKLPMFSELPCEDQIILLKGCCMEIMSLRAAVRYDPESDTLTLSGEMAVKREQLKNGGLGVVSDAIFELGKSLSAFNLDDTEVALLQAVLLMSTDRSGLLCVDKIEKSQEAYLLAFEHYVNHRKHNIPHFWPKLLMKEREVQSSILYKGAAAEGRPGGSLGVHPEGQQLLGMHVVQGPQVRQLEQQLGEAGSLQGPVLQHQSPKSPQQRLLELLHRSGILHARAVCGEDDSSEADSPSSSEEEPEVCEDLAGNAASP

Consider `CCCN(CCC)c1c([N+](=O)[O-])cc(S(N)(=O)=O)cc1[N+](=O)[O-]`, for which the AC50 in assay [1] is 166 µM (active) [middle of 7 runs].

Consider `CC1=C(C(=O)Nc2ccccc2)SCCO1`, for which the call in [2] was inactive.

Regarding `CCCCNC(=O)n1c(NC(=O)OC)nc2ccccc21`, the result in [3], in [4], in [5], in [6], in assay [7] and in assay [8] was inactive. In addition, the result in assay [2] was inactive.

In the case of `CCCC1COC(Cn2cncn2)(c2ccc(Cl)cc2Cl)O1` (stereo unspecified), the outcome in assay [9], in assay [10], in assay [11], in assay [12], in assay [13] and in assay [14] was inactive. Also, the result in assay [15], in [16], in assay [17], in assay [18], in [19] and in assay [20] was inactive.

In the case of `CCNc1nc(Cl)nc(NCC)n1`, the result in assay [9], in assay [10], in [11], in [12], in [13] and in [14] was inactive. Moreover, the outcome in [15], in assay [16], in assay [17], in [18], in assay [19] and in assay [20] was inactive.

Take `COC(=O)N(OC)c1ccccc1COc1ccn(-c2ccc(Cl)cc2)n1`: the result in [3], in assay [6], in assay [9], in assay [10], in [11] and in [12] was inactive. Besides, the result in assay [13], in [14], in assay [15], in [16], in [17] and in [18] was inactive. Besides, the result in [19] and in [20] was inactive. The AC50 in assay [4] was 4.01 µM (active); in assay [5], 14.9 µM (active); in [7] it was 38.3 µM (active); in [8], 7.9 µM (active).

`Cc1ccc(-c2c(Cl)nc(C#N)n2S(=O)(=O)N(C)C)cc1`: in [1], the AC50 was 43.7 µM (active). The molecule was classed as inactive in [2].

On to `N#Cc1nn(-c2c(Cl)cc(C(F)(F)F)cc2Cl)c(N)c1S(=O)C(F)(F)F` (stereo unspecified), for which the AC50 in [1] was 50.6 µM (active). The result in [2] was inactive.

Take `CCOC(=O)CC(SP(=S)(OC)OC)C(=O)OCC` (stereo unspecified): the AC50 in [2] was 50 µM (active).

For the origin of these results see PubChem BioAssay (EPA / NIEHS).
